Measurements published in PubChem BioAssay.
Values without a mark were called inactive. Activity calls are given as the source filed them.

biological target: Luciferin 4-monooxygenase (Photinus pyralis) (UniProt P08659); assay: inhibition of purified Photinus pyralis luciferase – biochemical, luminescence, purified enzyme, 2006 set, primary screen (AID 1141); details: purified firefly luciferase, SteadyGlo luminescence, 30 min; higher = more signal, called active from +8 up or from −8 down;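 also: cell-free assay with purified firefly luciferase at 100 ng per well in PBS; test concentration not given here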
Sequence (P08659 whole entry, looked up): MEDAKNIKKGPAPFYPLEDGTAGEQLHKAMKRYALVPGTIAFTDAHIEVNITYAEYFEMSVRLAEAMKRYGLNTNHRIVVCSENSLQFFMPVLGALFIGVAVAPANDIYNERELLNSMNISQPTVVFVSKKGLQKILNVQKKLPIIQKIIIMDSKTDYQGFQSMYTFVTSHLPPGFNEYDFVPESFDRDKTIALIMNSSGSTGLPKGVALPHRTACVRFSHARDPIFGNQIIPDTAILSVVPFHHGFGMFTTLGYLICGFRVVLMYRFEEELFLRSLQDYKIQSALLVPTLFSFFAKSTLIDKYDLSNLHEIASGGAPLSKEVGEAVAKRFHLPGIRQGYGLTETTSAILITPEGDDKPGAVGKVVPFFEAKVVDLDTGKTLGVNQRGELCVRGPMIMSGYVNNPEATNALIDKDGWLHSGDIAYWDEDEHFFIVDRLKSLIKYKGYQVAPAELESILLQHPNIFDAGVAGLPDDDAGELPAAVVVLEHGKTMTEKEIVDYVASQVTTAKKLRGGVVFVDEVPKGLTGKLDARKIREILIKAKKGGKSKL

Row | Structure (SMILES) | z-score
1 | CC(=O)Nc1cc(Br)ccc1C(=O)O | -0.592
2 | Cc1ccccc1C(O)C1C=CC2C(=O)N(C)C(=O)C2N1N1CCCCC1 (stereo not given) | 0.497
3 | [N-]=[N+]=NCc1ccccc1[C@@H]1OC(c2ccc(OCCCO)cc2)=N[C@]1(Cc1ccccc1)C(=O)N1CCCCC1 | -1.22
4 | COCC(=C=CC[C@H](O)c1ccc(OCCO)cc1)C[C@H](O)c1cc(Cl)cc(Cl)c1O | -0.846
5 | COC(=O)[C@@]1(Cc2ccc(OC)cc2)[C@H]2c3cc(C(=O)N4CCCC4)n(Cc4ccccn4)c3C[C@H]2CN1C(=O)c1ccccc1 | 1.91
6 | COc1ccc([Si](C)(C)[C@@H]2[C@@H](CCn3cc([C@H](O)c4ccccc4)nn3)O[C@]3(C(=O)N(Cc4ccc(N5C(=O)c6cccc7cccc5c67)cc4)c4ccccc43)[C@H]2C)cc1 | -0.303
7 | O=C1O[C@@H](c2ccccc2)[C@@H](c2ccccc2)N2[C@@H](c3ccc(O)cc3)[C@]3(C(=O)Nc4ccc(C#CC5(O)CCCCCC5)cc43)[C@@H](C(=O)N3CCCCCCC3)[C@H]12 | -0.593
8 | O=C1[C@]2(CO)C=C(Br)[C@@H](C[C@@H]2c2ccccc2)[C@@]12CO2 | 0.969
9 | COCCOC(=O)N1C(=O)[C@@]2(c3cc(C#CCCO)ccc31)[C@H](c1ccccc1OCCO)N1[C@H](c3ccccc3)[C@H](c3ccccc3)OC(=O)[C@H]1[C@@H]2C(=O)N1CCN(c2ncccn2)CC1 | -0.198
10 | CC=CC(O)C1C=CC2C(=O)N(c3ccccc3)C(=O)C2N1Nc1ccc(C(C)C)cc1 (stereo not given) | -0.959
11 | CC(c1ccccc1)C(O)C1C=CC2C(=O)NC(=O)C2N1Nc1ccccn1 (stereo not given) | -1.64
12 | C=CCC(OC(C)=O)[C@@H]1[C@@H](N(Cc2ccc(-c3cccc(C(F)(F)F)c3)o2)C(=O)c2ccc(C)cc2)c2cc(OCCCO)ccc2N1C(=O)c1ccc(-c2ccccc2)cc1 (stereo not given in full) | -1.4
13 | COc1ccc([Si](C)(C)[C@@H]2[C@@H](CC(=O)N3CCC[C@H]3CO)O[C@]3(C(=O)N(C)c4c(Br)cc(C)cc43)[C@H]2C)cc1 | -0.297
14 | O=C1O[C@H](c2ccccc2)[C@H](c2ccccc2)N2[C@H]1[C@@H](C(=O)O)[C@]1(C(=O)Nc3ccc(C#CC4=CCCCC4)cc31)[C@H]2c1ccc(OCCO)cc1 | -9.5 (active)
15 | CCCNC(=O)[C@@]1(c2ccc([N+](=O)[O-])cc2)CC(=O)N(CC23CC4CC(CC(C4)C2)C3)[C@@H]1c1ccc(CO)cc1 | 0.494
16 | CC(C)C[C@@H]1NC(=O)[C@H]2C[C@@H](C(=O)NCCCCCCNC(=O)CS)[C@@H](c3cccc(OCCO)c3)N2C1=O | -1.05
17 | Cc1cc(C)c(C(O)C2C=CC3C(=O)N(C)C(=O)C3N2Nc2ccccc2)c(C)c1 (stereo not given) | 0.568
18 | O=C1OCCC=C[C@H]2OC34C=CCN(Cc5ccccc5)C(=O)[C@H]3N(CCCO)C(=O)[C@@H]4C12 (stereo not given in full) | 0.0952

Row | Structure (SMILES) | z-score
19 | COCCOC(=O)N1C(=O)[C@@]2(c3cc(C#CCC(C(=O)OC)C(=O)OC)ccc31)[C@H](c1ccc(O)cc1)N1[C@H](c3ccccc3)[C@H](c3ccccc3)OC(=O)[C@H]1[C@@H]2C(N)=O | -0.78
20 | COCCOC(=O)N1C(=O)[C@@]2(c3cc(C#CCC(C(=O)OC)C(=O)OC)ccc31)[C@H](c1ccccc1OCCO)N1[C@H](c3ccccc3)[C@H](c3ccccc3)OC(=O)[C@H]1[C@@H]2C(N)=O | -0.834
21 | C=CCNC(=O)[C@H]1[C@@H]2C(=O)O[C@@H](c3ccccc3)[C@@H](c3ccccc3)N2[C@@H](c2ccc(O)cc2)[C@]12C(=O)N(C(=O)OCCOC)c1ccc(C#CCCO)cc12 | -0.923
22 | CC(C)CNC(=O)[C@@H]1c2ccccc2C(=O)N(Cc2cc(C(F)(F)F)cc(C(F)(F)F)c2)[C@H]1c1ccc(CO)cc1 | -0.975
23 | O=C(CS)NCCCCCCNC(=O)[C@@H]1C[C@@H]2C(=O)N3CCC[C@H]3C(=O)N2[C@@H]1c1ccc(O)cc1 | -0.315
24 | CCCCCCc1nc(CCCc2cc3c(c(CCCCCC)n2)[Si](C(C)C)(C(C)C)OC3)cc2c1[Si](C(C)C)(C(C)C)OC2 | 0.651
25 | O=C1O[C@H](c2ccccc2)[C@H](c2ccccc2)N2[C@H]1[C@@H](C(=O)NC[C@H](O)c1ccccc1)[C@]1(C(=O)Nc3ccc(C#CCCO)cc31)[C@H]2c1ccc(O)cc1 | 0.145
26 | C=C[C@@H](COC(C)=O)N(Cc1ccccc1[N+](=O)[O-])S(=O)(=O)c1ccc(Br)cc1 | 0.335
27 | O=C1N(CCS(=O)(=O)c2ccccc2)Cc2ccccc2C[C@]12N=C(c1ccc(OCCCO)cc1)O[C@@H]2c1ccccc1 | -1
28 | CCOC(=O)C1=C[C@@H](CC)N(S(=O)(=O)c2ccc(C)cc2)[C@H]1c1ccccc1 | 2.12
29 | Cc1ccc(S[C@]2(C(=O)NCc3ccccc3)CC(=O)N(Cc3ccccc3)[C@@H]2c2ccc(CO)cc2)cc1 | -0.627
30 | CC(C)c1ccc(NN2C(C(O)c3ccc(N(C)C)cc3)C=CC3C(=O)N(c4ccccc4)C(=O)C32)cc1 (stereo not given) | -0.943
31 | CS(=O)(=O)CCOC(=O)C1=CC(c2ccc(CO)cc2)=CC(C2CC2)N(Cc2cc3c(cc2Br)OCO3)C=C1C(=O)OCCS(C)(=O)=O (stereo not given) | -1.51
32 | O=C1O[C@@H](c2ccccc2)[C@@H](c2ccccc2)N2[C@@H](c3ccc(OCCO)cc3)[C@]3(C(=O)Nc4ccccc43)[C@@H](C(=O)Nc3nc4ccccc4s3)[C@H]12 | -9.09 (active)
33 | CN(C)CCCCNC(=O)[C@H]1C[C@H]2C(=O)N[C@@H](Cc3ccccc3)C(=O)N2[C@H]1c1ccc(O)cc1 | 0.999
34 | C=CCC(OC(C)=O)[C@@H]1[C@@H](N(Cc2ccc(-c3ccccc3)cc2)C(=O)Cc2ccc(F)cc2)c2cc(OCCCO)ccc2N1C(=O)c1ccc2ccccc2n1 (stereo not given in full) | -1.26
35 | COC(=O)[C@@]1(Cc2ccccc2N=[N+]=[N-])COC(c2ccc(OCCCO)cc2)=N1 | -1.93
